“And” between values parts separate entries of the source, which are not always exact repeats. Equal values may be shown once. About 79,000 compounds went through this panel and 15% of them were active in at least one assay; those are over-represented in the sample as a whole. The source holds several records for some structures; these can differ, active in one and inactive in another. The source made the active and inactive calls. Rule as the data show it: active = growth inhibition above about 70%; inactive = the rest.
What was measured:
[1] = NCI Yeast Anticancer Drug Screen. Data for the mlh1 strain (AID 171);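 also: 0% = growth of vehicle-treated control cultures of the same strain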; details: S. cerevisiae mlh1 strain growth inhibition, stronger effect = higher value
In short: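 Compounds are applied to a genetically altered yeast strain, and its growth is compared with that of vehicle-treated cultures to give percent inhibition.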

[2] = NCI Yeast Anticancer Drug Screen. Data for the sgs1 strain (AID 173);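 also: 0% = growth of vehicle-only control cultures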; details: S. cerevisiae sgs1 mutant, stronger effect = higher value
In short: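 Compounds applied to genetically altered yeast; growth compared with vehicle-treated cultures to give % inhibition.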

[3] = NCI Yeast Anticancer Drug Screen. Data for the mlh1 rad18 strain (AID 175); details: S. cerevisiae mlh1 rad18 strain growth inhibition, stronger effect = higher value
In short: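 Cells of a genetically altered yeast strain, deficient in DNA damage repair, were treated with compound. Their growth was then compared with that of vehicle-treated cultures to give inhibition.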

[4] = NCI Yeast Anticancer Drug Screen. Data for the rad18 strain (AID 177); details: S. cerevisiae rad18 mutant growth inhibition, stronger effect = higher value
In short: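 Compounds are applied to a repair-deficient yeast strain, and growth is compared with that of vehicle-treated cultures to give percent inhibition.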

[5] = NCI Yeast Anticancer Drug Screen. Data for the rad52 strain (AID 147);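 also: 0% = growth of vehicle-treated control cultures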; details: S. cerevisiae rad52 mutant growth inhibition, stronger effect = higher value
In short: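 DNA repair-defective yeast; compound exposure; growth scored against vehicle controls.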

[6] = NCI Yeast Anticancer Drug Screen. Data for the wt1 strain (AID 149);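 also: 0% = growth of vehicle-treated wt1 cultures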; details: S. cerevisiae wt1 strain (SPY 50644) growth inhibition, stronger effect = higher value
In short: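 wt1 strain grown with compound or vehicle; inhibition taken from the growth difference.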

[7] = NCI Yeast Anticancer Drug Screen. Data for the rad50EPP+ strain (AID 151);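 also: 0% = growth of vehicle-treated control cultures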; details: S. cerevisiae rad50 mutant strain, stronger effect = higher value
In short: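 rad50EPP+ yeast treated with test compounds. Readout: growth vs vehicle control.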

[8] = NCI Yeast Anticancer Drug Screen. Data for the mgt1 strain (AID 153); details: S. cerevisiae mgt1 mutant growth inhibition, stronger effect = higher value
In short: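 Growth inhibition relative to vehicle controls was scored for the mgt1 yeast strain after compound exposure.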

[9] = NCI Yeast Anticancer Drug Screen. Data for the rad50 strain (AID 155);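 also: 0% = growth of vehicle-only cultures of the same strain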; details: S. cerevisiae rad50 strain growth inhibition, stronger effect = higher value
In short: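 DNA repair mutant yeast, compound exposure, growth read-out; inhibition is taken relative to vehicle.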

[10] = NCI Yeast Anticancer Drug Screen. Data for the mec2-1 strain (AID 157); details: S. cerevisiae mec2-1 strain, stronger effect = higher value
In short: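 Growth inhibition is read against vehicle-treated controls after compound exposure of the mec2-1 yeast strain, which is defective in DNA damage repair or cell cycle control.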

[11] = NCI Yeast Anticancer Drug Screen. Data for the rad14 strain (AID 159);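 also: 0% = growth of vehicle-treated control cultures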; details: S. cerevisiae rad14 strain growth inhibition, stronger effect = higher value
In short: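 DNA repair-defective yeast, compound-exposed; % growth inhibition derived by comparison with vehicle-treated controls.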

[12] = NCI Yeast Anticancer Drug Screen. Data for the sgs1 mgt1 strain (AID 161);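 also: 0% = growth of cultures given vehicle only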; details: S. cerevisiae sgs1 mgt1 strain, stronger effect = higher value
In short: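 This yeast growth screen uses a strain with defined DNA-repair lesions; compound-treated growth is compared with vehicle-treated growth.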

[13] = NCI Yeast Anticancer Drug Screen. Data for the CLN2oe strain (AID 163);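 also: 0% = growth of vehicle-only control cultures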; details: S. cerevisiae CLN2oe strain, stronger effect = higher value
In short: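 Compound-treated yeast; growth vs vehicle ctrl = % inhibition. Genetically altered strain (cell-cycle control).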

[14] = NCI Yeast Anticancer Drug Screen. Data for the cln2 rad14 strain (AID 165);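 also: 0% = growth equal to vehicle treated cultures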; details: S. cerevisiae cln2 rad14 strain, stronger effect = higher value
In short: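 Growth inhibition, relative to vehicle-treated controls, is the read-out. The test organism is a yeast strain with defined genetic alterations, cln2 rad14.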

[15] = NCI Yeast Anticancer Drug Screen. Data for the bub3 strain (AID 167); details: S. cerevisiae bub3 mutant strain, stronger effect = higher value
In short: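 In this screen, a yeast mutant lacking normal mitotic checkpoint function is challenged with compound. Relative growth versus vehicle gives the inhibition value.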

[16] = at 5.0 µM (retest, dose inferred, filed as 0.5)
[17] = at 50.0 µM (retest, dose inferred, filed as 5.0)

Measured: growth inhibition

COc1ccc2c(c1)n([O-])c1ccccc1[n+]2=O
inactive: [1]; at 1.2 µM 0% | [1]; at 3.7 µM 3% | [1]; at 11.0 µM 12% | [1]; at 33.0 µM 38% | [2]; at 1.2 µM 5% | [2]; at 3.7 µM 18% | [2]; at 11.0 µM 41% | [3]; at 50.0 µM 6.8% | [4]; at 1.2 µM 39%
active: [1]; at 100.0 µM 90% | [2]; at 33.0 µM 76% | [2]; at 100.0 µM 95% | [3]; [17] 93% and 98% | [4]; at 3.7 µM 75% | [4]; at 11.0 µM 93% | [4]; at 33.0 µM 97% | [4]; at 100.0 µM 96%
17% (inactive) and 81% (active): [3]; [16]

Cc1ccc(NCCNCCO)c2c(=O)c3cc(O)ccc3sc12
inactive: [5]; at 1.2 µM -5% | [5]; at 3.7 µM 12% | [5]; at 11.0 µM 30% | [6]; at 1.2 µM 10% | [6]; at 3.7 µM -9% | [6]; at 11.0 µM -5% | [6]; at 33.0 µM -1% | [6]; at 100.0 µM 18% | [7]; at 1.2 µM 12% | [7]; at 3.7 µM 22% | [7]; at 11.0 µM 25% | [7]; at 33.0 µM 36% | [7]; at 100.0 µM 51% | [8]; at 1.2 µM -10% | [8]; at 3.7 µM 1% | [8]; at 11.0 µM -11% | [8]; at 33.0 µM -1% | [9]; at 1.2 µM 4% | [9]; at 3.7 µM 4% | [9]; [16] 49% | [9]; at 11.0 µM 28% | [10]; at 1.2 µM 5% | [10]; at 3.7 µM -13% | [10]; [16] 21% | [10]; at 11.0 µM -11% | [10]; at 33.0 µM -10% | [10]; at 100.0 µM 58% | [11]; at 1.2 µM -18% | [11]; at 3.7 µM -4% | [11]; at 11.0 µM -2% | [11]; at 33.0 µM 0% | [12]; [16] 8% | [13]; at 1.2 µM 6% | [13]; at 3.7 µM 14% | [13]; at 11.0 µM 24% | [13]; at 33.0 µM 23% | [14]; [16] 17% | [15]; at 1.2 µM -24% | [15]; at 3.7 µM 0% | [15]; [16] 18% | [15]; at 11.0 µM 0% | [15]; at 33.0 µM -2% | [1]; at 1.2 µM -20% | [1]; at 3.7 µM -8% | [1]; at 11.0 µM -18% | [1]; at 33.0 µM -10% | [3]; [16] 13% | [4]; at 1.2 µM -35% | [4]; at 3.7 µM -30% | [4]; at 11.0 µM -27% | [4]; at 33.0 µM -5%
active: [5]; at 33.0 µM 90% | [5]; at 100.0 µM 93% | [8]; at 100.0 µM 90% | [9]; at 33.0 µM 93% | [9]; [17] 99% | [9]; at 50.0 µM 80.8% | [9]; at 100.0 µM 95% | [10]; [17] 99% | [10]; at 50.0 µM 71.8% | [11]; at 100.0 µM 97% | [12]; [17] 99% | [12]; at 50.0 µM 89.2% | [13]; at 100.0 µM 96% | [14]; [17] 100% | [14]; at 50.0 µM 88.9% | [15]; [17] 99% | [15]; at 50.0 µM 89.2% | [15]; at 100.0 µM 96% | [1]; at 100.0 µM 93% | [3]; [17] 99% | [3]; at 50.0 µM 81.7% | [4]; at 100.0 µM 93%

— PubChem BioAssay (NCI)
